Most compounds without a hit are left out; they make up all but 3.5% or so of the library.
mHTT CaM bind – mHTT-calmodulin interaction abrogation | AlphaScreen His-mHTT/GST-CaM binding, luminescence | inhibition, % at 15 µM | 190,000 tested, 3.6% active | AID 1671202;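 note: 0% = both proteins with DMSO and 100% = one protein alone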
Pf apPOL block – Pf-apPOL DNA polymerase inhibition | inhibition, % at 10 µM | Recombinant Pf-apPOL, molecular beacon fluorescence, 1.5 h | AID 1794808 | 210,000 tested, 0.25% active
* = called active by the depositor; nt = not tested or not shown; + = active, no number. Cut-off read from the data, not from the text of the source: active = inhibition above about 50%; inactive = the rest.

SMILES	mHTT CaM bind	Pf apPOL block
COc1ccc(C(CCN2CCCC2)c2c(O)cc(OC)cc2OC)cc1 (stereo not given)	13.6	-4.1
CCN(CC)c1ccc(CNC(=O)c2ccc3[nH]c4c(c3c2)CN(C(C)=O)CC4)cc1	69.1*	0.1
COc1ccc(-n2nc3c(c2NC(=O)c2ccc(Br)cc2)CSC3)cc1	30.0	5.0
CCOc1ccc(/C=C2/N=C(c3cccc([N+](=O)[O-])c3C)OC2=O)cc1	4.0	-3.4
Cc1ccccc1NC(=O)N1CC=C(c2cn(C(C)C)c3ncccc23)CC1	26.9	-5.5
C=CCSc1nnc2c(n1)OC(c1ccc(OCC)cc1)N(C(C)=O)c1ccccc1-2 (stereo not given)	55.0*	-8.8
COc1ccc(C2=C(Nc3ccc(C(N)=O)cc3)c3ccccc3C2=O)cc1	38.0	-0.8
COc1ccccc1Oc1ccc2c(c1)C(=O)N(c1cccc3ncccc13)C2=O	75.0*	-4.9
CC(=O)N1c2c(cc(Br)cc2S(=O)(=O)Nc2ccc(C(F)(F)F)cc2)CC1C (stereo not given)	91.0*	-0.6
Cc1ccc(NC(=O)Cc2ccccc2)c(C)c1	-11.7	-2.0
CCOC(=O)C1CCN(C(=O)c2cn3cccc(C)c3n2)CC1	-4.5	-5.3
Cc1ccc(N2C(=O)NC3CC2(C)Oc2ccc(Br)cc23)cc1C (stereo not given)	36.0	-1.8
Cc1ccc(S(=O)(=O)N2CCc3nc4cc[nH]n4c(=O)c3C2)cc1Cl	1.4	1.2
COc1ccccc1N1CCN2c3ccccc3CC(C(=O)NC3CC3)C2C1 (stereo not given)	-0.2	-1.0
CC(=O)N1CCc2sc(S(=O)(=O)N3CCN(c4ccccc4Cl)CC3)cc2C1	80.7*	-4.8
NS(=O)(=O)c1ccc(NC(=O)CC(CC(=O)O)c2ccccc2)cc1 (stereo not given)	nt	3.5
CN(C)S(=O)(=O)N1CCCC2(C1)Nc1ccccc1NC2=NCc1ccccc1 (stereo not given)	54.2*	-2.7
Cc1ccc(NC(=O)N2CCC3(CC2)Nc2cc(F)ccc2-n2cccc23)cc1C	54.3*	31.5
CCCCC[C@H]1CN(CCCC)C(=O)[C@@H]1CC(=O)NCc1ccc(OC)cc1	16.5	-2.1
COc1ccc(C2CC(=O)C3=C(C2)Nc2ccccc2NC3c2ccc(C)s2)cc1OC (stereo not given)	33.0	-4.8
CC(C)c1ccc(OCC(=O)N2CCC(Cn3ccnc3)CC2)cc1	-1.2	-17.3
C=CSc1sc(Cl)c(N2CCOCC2)c1[N+](=O)[O-]	34.0	-0.4
OC(CNCCc1ccccc1)c1ccccc1 (stereo not given)	-1.9	-6.2
CCN(CC)S(=O)(=O)c1ccc(-c2csc(=Nc3cccc(C)c3)n2CCCO)cc1	64.0*	0.5
COc1c(Cl)cnn(-c2ccccc2)c1=O	-1.5	-4.2
SMILES	mHTT CaM bind	Pf apPOL block
O=C(Nc1ccc(-c2nc3ccccc3s2)cc1)c1ccccc1F	5.0	2.5
COc1ccc(-n2nc(C(=O)NCC(=O)Nc3cccc(C)n3)c3ccccc3c2=O)cc1Cl	6.0	0.4
Oc1ccc(-c2csc(-c3ccccc3)n2)cc1O	26.0	-0.2
COc1ccc(/C=C2/SC(N3CCC(C)CC3)=NC2=O)c(OC)c1	58.0*	-3.6
Cn1cc(CC(=O)NCc2cccc(F)c2)c2cccnc21	-9.5	2.1
N#C/C(=C\c1ccc(I)o1)c1nc2ccccc2[nH]1	-2.9	2.5
CCc1ccc(CNC(=O)CC2CCN(C(=O)c3[nH]c(C)c(C)c3C)CC2)cc1	15.7	2.9
Nc1ccc(-c2nc3ccc(Oc4ccc5nc(-c6ccc(N)cc6)[nH]c5c4)cc3[nH]2)cc1	84.0*	-3.2
CCNc1nccc(N2CCC(CC(=O)NC3CCCC3)CC2)n1	5.8	-4.0
CCN1CCN(c2nc(Cc3ccccc3)nc3sc4c(c23)CCCC4)CC1	66.2*	-5.7
CC1=NN(c2cccc(F)c2)C(=O)/C1=C/c1ccc(N(C)C)cc1	10.0	-10.5
Cc1ccc2occ(C(=O)c3ccccc3)c(=O)c2c1	25.5	3.9
Cc1ccc2nc3c(cc(C(=O)NCCc4ccccc4)c(=N)n3Cc3ccco3)c(=O)n2c1	56.0*	-1.2
Cc1ccc(Nc2c(-c3nc(C)no3)cnc3nc(C)ccc23)c(C)c1	43.8	2.9
NC(=S)N/N=C/c1cc(Cl)cc(Cl)c1O	+	nt
O=C(Cn1ccc2ccccc21)N1CCN(c2ccc(-c3ccccn3)nn2)CC1	44.6	0.5
Cc1ccc(C2=NN(C(=O)CN3CCCCC3)C(c3cccn3C)C2)cc1C (stereo not given)	91.2*	-1.8
CCN1c2cc(C(=O)NCc3cc(F)ccc3F)ccc2C(=O)N2CCCCC21 (stereo not given)	-7.5	-5.2
O=C(NCC1CCCCC1)C1CCc2sc(C(=O)N3CCOCC3)cc2C1 (stereo not given)	6.5	-6.8
O=C(NCc1ccccc1)c1ccc2c(c1)NC(=O)C1CCCN21 (stereo not given)	14.8	-4.7
